Assay outcomes deposited in PubChem BioAssay by The Scripps Research Institute Molecular Screening Center.
Rows were chosen to be rich in hits. Some 1.1% of all compounds tested hit in one or more screens of this group.
SRC1 inh = inhibits human SRC1 coactivator; Q15788; HEK293 GAL4-SRC1 luciferase reporter, luminescence; inhibition, % at 3.6 µM; hit rate 0.12% among 360,000; AID 588354;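 active = inhibition above the campaign mean plus 3 SD, with each screening campaign given its own cutoff, cut at about 60% in these data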
NR2F2 inh = NR2F2 (human) inhibition, primary screen | hit rate 0.7% among 370,000 | P24468 | inhibition, % at 8.6 µM | AID 686940 | HEK293T NGFI-A luciferase reporter, luminescence;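 active = inhibition above a per-plate cutoff, mean inhibition of test wells between control levels plus 3 SD, cut at about 38% in these data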;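 also: cells cotransfected with COUP-TFII expression vector driving the NGFI-A reporter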
Target sequence (P24468 whole entry, looked up): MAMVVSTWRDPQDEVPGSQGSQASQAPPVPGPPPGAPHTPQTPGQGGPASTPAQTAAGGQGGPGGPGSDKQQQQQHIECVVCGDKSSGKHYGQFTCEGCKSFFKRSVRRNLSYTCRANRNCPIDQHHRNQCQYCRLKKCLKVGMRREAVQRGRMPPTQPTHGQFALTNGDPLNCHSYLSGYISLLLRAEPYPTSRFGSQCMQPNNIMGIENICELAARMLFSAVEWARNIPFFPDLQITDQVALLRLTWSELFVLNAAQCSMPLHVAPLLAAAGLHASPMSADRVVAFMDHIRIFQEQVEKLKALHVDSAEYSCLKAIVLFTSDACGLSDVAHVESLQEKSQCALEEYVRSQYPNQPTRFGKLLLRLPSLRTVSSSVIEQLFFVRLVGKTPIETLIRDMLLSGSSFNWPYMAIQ
LRH-1 inv ag = suppresses constitutive activity of human LRH-1. O00482. HEK293T StAR-luciferase reporter, LRH-1 transfected, 24 h. inhibition, % at 3.6 µM. hit rate 0.13% among 360,000. AID 602396;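 active = inhibition above the mean inhibition of all tested compounds plus 3 SD, cut at about 73% in these data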
SRC2 inh = human SRC2 (NCOA2) inhibition. AID 651957. hit rate 0.17% among 370,000. HEK293 GAL4-SRC2 luciferase reporter, luminescence. Q15596. inhibition, % at 9 µM;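 active = inhibition above the mean inhibition of all tested compounds plus 3 SD, set per campaign, cut at about 52% in these data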
GalR3 antagonist = antagonists of human GalR3. inhibition, % at 3 µM. hit rate 0.44% among 360,000. HEK293 GalR3-CNG cAMP membrane potential fluorescence; galR3 body fused to GalR1 C-terminus. O60755;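 active = inhibition above the screen-wide average plus 3 SD, cut at about 13% in these data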;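 also: forskolin and galanin both at EC90 stimulate the cells; cAMP rise reported by CNG channel membrane potential dye signal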
Target sequence (O60755 1-299 limits assumed): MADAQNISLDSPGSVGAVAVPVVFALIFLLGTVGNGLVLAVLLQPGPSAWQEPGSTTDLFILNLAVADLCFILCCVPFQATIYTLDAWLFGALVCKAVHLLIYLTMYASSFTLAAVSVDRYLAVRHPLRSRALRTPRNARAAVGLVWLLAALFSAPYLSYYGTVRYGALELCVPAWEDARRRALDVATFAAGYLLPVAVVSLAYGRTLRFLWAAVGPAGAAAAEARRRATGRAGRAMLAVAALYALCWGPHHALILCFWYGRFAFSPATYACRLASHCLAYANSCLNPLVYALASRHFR
NCOA3 inh = human NCOA3 inhibition. Q9Y6Q9. HEK293 GAL4-SRC3 luciferase reporter, luminescence. inhibition, % at 3.6 µM. hit rate 0.17% among 360,000. AID 588352;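 active = inhibition above a per-campaign cutoff, the mean of all compounds plus 3 SD, cut at about 60% in these data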;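 also: higher means less SRC3-driven luciferase light from the GAL4 reporter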
Gal4-VP16 ctr = counter-screen for COUP-TFII antagonists: inhibitors of VP16. AID 687007. hit rate 25% among 2,500. HEK293 Gal4-VP16 luciferase reporter, luminescence. shares compounds with NR2F2 inh. inhibition, % at 8.5 µM; in the data active = inhibition above about 13%
NR2F2 inh conf = COUP-TFII (NR2F2) inhibition, confirmation assay; shares compounds with NR2F2 inh; HEK293 NGFI-A luciferase reporter, luminescence; inhibition, % at 8.5 µM; hit rate 45% among 2,500;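 active = mean inhibition over three repeats above a set limit taken from the earlier primary screen, cut at about 38% in these data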
Of the large screens only hits and unclear results are named; the others gave an inactive call (follow-up assays come after a bar, where shown); ! = a repeat was not active.

CCOc1ccc(N=C(NN)c2ccc3ccccc3n2)cc1	NR2F2 inh 40 | Gal4-VP16 ctr inactive | NR2F2 inh conf inactive
CCCn1c(/C=C/c2cc[n+](C)cc2)nc2ccccc21	none
COC(=O)[C@]12C[C@H](CC(=O)N3CCC(c4ccccc4)CC3)C(=O)N(CCc3ccc(OC)c(OC)c3)C1=C[C@H](C(C)C)O[C@@H]2C1CC1	none (no result: SRC1 inh, LRH-1 inv ag, GalR3 antagonist, NCOA3 inh)
Cc1cc(/C=C2\SC(=S)N(C)C2=O)c(C)n1-c1ccccc1O	NR2F2 inh 42.8 | Gal4-VP16 ctr inactive | NR2F2 inh conf inactive
Cn1c(C(=O)O)cc2cc(Oc3ccccc3)ccc21	none
COc1cccc(N2CCN(c3c4c(nc5ncnn35)CCC4)CC2)c1	NR2F2 inh 55 | Gal4-VP16 ctr inactive | NR2F2 inh conf inactive
Cc1cc2nc(C)n(CCCNC(=O)Nc3cccc4ccccc34)c2cc1C	NR2F2 inh 37.7 | Gal4-VP16 ctr inactive | NR2F2 inh conf inactive
S=C(Nc1ccccc1)OC1CCC12CCC(c1ccccc1)CC2 (stereo not drawn)	none (no result: SRC1 inh, LRH-1 inv ag, GalR3 antagonist, NCOA3 inh)
O=C(c1cccc(Cl)c1)N1CCN(c2ccnc3cc(Cl)ccc23)CC1	NR2F2 inh 49 (no result: SRC1 inh, LRH-1 inv ag, SRC2 inh, GalR3 antagonist, NCOA3 inh) | Gal4-VP16 ctr inactive | NR2F2 inh conf inactive
CCOc1ncccc1C(=O)OCC(=O)c1ccccc1	none
CCCCNC(=O)C[C@H]1C[C@@]2(C(=O)OC)C(=C[C@H](C(C)(C)C)O[C@@H]2C)N(Cc2cccc3ccccc23)C1=O	none (no result: SRC1 inh, LRH-1 inv ag, GalR3 antagonist, NCOA3 inh)
O=C(Nc1nc(-c2ccc(S(=O)(=O)N3CCCCCC3)cc2)cs1)c1cccs1	NR2F2 inh 55 | Gal4-VP16 ctr inactive | NR2F2 inh conf inactive
Cc1ccc2[nH]c(C)c(/C=C/c3cc[n+](C)cc3)c2c1	NR2F2 inh 41 | Gal4-VP16 ctr inactive | NR2F2 inh conf inactive
COc1ccc(N(C)S(=O)(=O)c2cccc(C(=O)Nc3nc4ccccc4[nH]3)c2)cc1	none
c1ccc(-c2csc3ncnc(NCCCN4CCOCC4)c23)cc1	none
CC(=O)Nc1nc2ncccn2c1-c1ccc(F)c(F)c1	none (no result: SRC1 inh, LRH-1 inv ag, GalR3 antagonist, NCOA3 inh)
CCC(=O)OCCNc1cc(Sc2nc3ccccc3s2)c2nonc2c1[N+](=O)[O-]	none
CC(C)(C)[C@H]1C=C(C(=O)Nc2ccccc2)O[C@@H](OCCCCO)C1	NR2F2 inh 63 | Gal4-VP16 ctr inactive | NR2F2 inh conf inactive
C[n+]1c2n(c3ccccc31)N=C(c1ccc(-c3ccccc3)cc1)CS2	NR2F2 inh 70, NCOA3 inh 63 | Gal4-VP16 ctr inactive | NR2F2 inh conf 65
O=C(Nc1nc2cc3c(cc2s1)OCCO3)c1ccco1	NR2F2 inh 69, SRC2 inh 59 | Gal4-VP16 ctr inactive | NR2F2 inh conf inactive
CC(=O)n1cc(N(C(=O)CCl)c2ccccc2)c2ccccc21	none
Cc1c(C(=O)OCC2CCCO2)[nH]c2c1C(=O)CC(c1ccc(N(C)C)cc1)C2 (stereo not drawn)	NR2F2 inh 37 | Gal4-VP16 ctr inactive | NR2F2 inh conf inactive
c1ccc2c(c1)Nc1cc3ccccc3cc1S2	none
Cc1ccc(/C=N/Nc2ccc(C(=O)O)cc2)s1	NR2F2 inh 41 | Gal4-VP16 ctr inactive | NR2F2 inh conf inactive
Cc1cc(C(=O)COC(=O)c2cc(O)c3ccccc3c2O)c(C)n1CC1CCCO1 (stereo not drawn)	none (no result: NR2F2 inh, SRC2 inh, GalR3 antagonist)
CN(C)C(=O)c1cccc(-c2ccc3nncn3c2)c1	none
O=C(CN1CCCc2ccccc21)NCc1ccccc1F	none (no result: SRC1 inh, LRH-1 inv ag, GalR3 antagonist, NCOA3 inh)
CCOc1ccc(OCc2ccc(C(=O)NN=Cc3ccc[nH]3)cc2)cc1	NR2F2 inh 73.0, LRH-1 inv ag 85.9, GalR3 antagonist 56.5 | Gal4-VP16 ctr inactive | NR2F2 inh conf 70.5
COC(=O)Nc1cc(C)nc2ccccc12	none
O=C1C(=C(c2ccccc2)N2CCOCC2)Cc2ccccc21	NR2F2 inh 39 | Gal4-VP16 ctr 40 | NR2F2 inh conf inactive
CC1CCN(S(=O)(=O)c2cc(C(=O)N3CCN(c4ccccc4)CC3)ccc2Br)CC1	NR2F2 inh 47 | Gal4-VP16 ctr inactive | NR2F2 inh conf 45
CC(=O)c1c(C)[nH]c(C(=O)C(C)Sc2nnc(NC3CC3)s2)c1C (stereo not drawn)	NR2F2 inh 37 | Gal4-VP16 ctr inactive | NR2F2 inh conf inactive
CCN=C1NN=C(c2cc(C)n(CCc3ccccc3)c2C)CS1	none
COc1ccccc1NS(=O)(=O)c1cc(NC(=O)c2ccc(Cl)nc2)ccc1Cl	NR2F2 inh 68 | Gal4-VP16 ctr 15 | NR2F2 inh conf 60
Cc1ccc(C)c(S(=O)(=O)NCc2ccncc2)c1	NR2F2 inh 42.8 | Gal4-VP16 ctr inactive | NR2F2 inh conf inactive
CCCn1c2c(c(=N)c3c1CCC3)CCCC2	none
Cc1ccc2c(c1)c(/C=C/c1cc[n+](C)cc1)c(C)n2C	NR2F2 inh 54 | Gal4-VP16 ctr inactive | NR2F2 inh conf inactive
COc1ccc(-c2nnc(SCC(=O)Nc3ccc(S(=O)(=O)Nc4cc(C)nc(C)n4)cc3)n2-c2ccc(OC)cc2)cc1	none (no result: SRC1 inh, LRH-1 inv ag, GalR3 antagonist, NCOA3 inh)
Cc1c(/C(O)=C2\C(=O)C(=O)N(CCCN(C)C)C2c2ccccc2)cnn1-c1ccccc1 (stereo not drawn)	NR2F2 inh 51 | Gal4-VP16 ctr inactive | NR2F2 inh conf inactive
CN(CCOc1ccc(Cl)cc1)C(=O)c1cccc(S(=O)(=O)N2CCN(c3ccccc3)CC2)c1	NR2F2 inh 59 | Gal4-VP16 ctr inactive | NR2F2 inh conf 44
Nc1nonc1C(=O)NCCNCc1cc(Br)ccc1OCc1ccccc1F	NR2F2 inh 66 | Gal4-VP16 ctr 19 | NR2F2 inh conf inactive
COc1ccc(N=Nc2cc(C)ccc2O)cc1	none
Cc1ccc(/C=N/Nc2cccc(C(=O)O)c2)s1	none
CN(CCOC(=O)c1cc2ccccc2o1)C1CN(Cc2cn(Cc3cccc(F)c3)nn2)S(=O)(=O)C1 (stereo not drawn)	none (no result: SRC1 inh, LRH-1 inv ag, GalR3 antagonist, NCOA3 inh)
c1ccc(CN2C3=NCCN3c3ccccc32)cc1	none
